The values below come from PubChem BioAssay (Tox21).

Experiment [1] is described as follows: Nuclear factor erythroid 2-related factor 2/antioxidant responsive element (Nrf2/ARE) small molecule agonists: qHTS cell viability counter screen in human keratinocytes (AID 1919968; active = well fitted curve in the direction sought with a large enough effect in the repeat runs; an effect the other way counts as inactive or inconclusive; also: nearly all actives have a fitted effect of over 55% in size; also: potency is read from the fitted curve at half-maximal effect). The procedure, abridged: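 Seed 1,500 KeratinoSens cells per well, then incubate 5 h at 37 C/5% CO2. Add compounds in DMSO and incubate 23 h. Add CellTiter-Fluor, wait 1 h and read fluorescence.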

A short description of experiment [2]: Nuclear factor erythroid 2-related factor 2/antioxidant responsive element (Nrf2/ARE) small molecule agonists: luciferase reporter gene qHTS assay in human keratinocytes (AID 1919969; also: nearly all actives have a fitted effect of over 35% in size; also: potency is read from the fitted curve at half-maximal effect). (In general: Reporter assays use an easily measured gene product as a stand-in for the process of interest.)
Experiment [3] deals with Gonadotropin-releasing hormone receptor (Homo sapiens) (UniProt P30968). Kind of experiment: Human gonadotropin-releasing hormone receptor (GnRHR) small molecule agonists, calcium flux assay in GnRHR-HEK293 cells (AID 1920063). Also: nearly all actives have a fitted effect of over 35% in size. The procedure, abridged: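 Cells: HEK293 stably expressing human GnRHR. Steps: overnight (18 h) culture, 1 h calcium dye loading at 37 C, compound addition, kinetic fluorescence read at 480/540 nm. Each compound tested at 15 concentrations in triplicate.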
Chain of Gonadotropin-releasing hormone receptor (Homo sapiens) (P30968 whole entry, looked up): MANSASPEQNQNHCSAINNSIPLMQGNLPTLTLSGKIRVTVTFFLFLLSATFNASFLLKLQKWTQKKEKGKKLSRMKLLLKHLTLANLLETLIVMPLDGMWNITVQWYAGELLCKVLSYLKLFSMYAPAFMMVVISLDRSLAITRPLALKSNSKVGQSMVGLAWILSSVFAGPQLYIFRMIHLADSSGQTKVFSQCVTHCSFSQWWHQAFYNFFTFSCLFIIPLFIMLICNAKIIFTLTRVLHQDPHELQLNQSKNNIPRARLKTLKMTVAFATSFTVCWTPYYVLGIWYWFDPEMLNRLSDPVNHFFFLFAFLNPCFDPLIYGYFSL

Experiment [4] is described as follows: p53 small molecule agonists, cell-based qHTS assay with human liver microsomes (AID 1963577). The procedure, abridged:
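Compounds act here after metabolic activation: human liver microsomes and NADPH, both at 0.5 mg/mL final, were co-added to p53RE-bla cells. Incubation ran 16 h at 37 C, followed by LiveBLAzer detection.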
On the technique in general: Quantitative high-throughput screening tests each substance at several concentrations.

Experiment [5] in a line: p53 small molecule agonists, cell-based qHTS assay with rat liver microsomes (AID 1963578). The procedure, abridged:
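Read-out is beta-lactamase reporter fluorescence (LiveBLAzer, 2 h, room temperature, dark) in p53RE-bla cells treated 16 h at 37 C with compound, rat liver microsomes and NADPH, both 0.5 mg/mL final.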

A short description of experiment [6]: p53 small molecule agonists, cell-based qHTS assay with human liver microsomes: qHTS cell viability counter screen (AID 1963579). Also: nearly all actives have a fitted effect of over 45% in size. The procedure, abridged: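 Cells carrying the p53 response-element beta-lactamase reporter are treated for 16 h at 37 C with test compounds in the presence of human liver microsomes and NADPH (both 0.5 mg/mL final); ATP-based CellTiter-Glo luminescence then reports viability.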

Experiment [7] is described as follows: p53 small molecule agonists, cell-based qHTS assay with rat liver microsomes: qHTS cell viability counter screen (AID 1963580). Also: nearly all actives have a fitted effect of over 45% in size. Also: potency is read from the fitted curve at half-maximal effect. The procedure, abridged:
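p53RE-bla HCT-116 cells (4,000/well) rested 5 h at 37 C, then given Tox21 compounds in DMSO with rat liver microsomes (0.5 mg/mL final) plus NADPH (0.5 mg/mL final) for 16 h at 37 C. Viability read by CellTiter-Glo luminescence after 30 min at room temperature.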

Experiment [8] in a line: p53 small molecule agonists, cell-based qHTS assay: qHTS cell viability counter screen (AID 1963581). Also: nearly all actives have a fitted effect of over 45% in size. Also: potency is read from the fitted curve at half-maximal effect. The procedure, abridged: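 Cells: HCT-116 with p53 response element-driven beta-lactamase. Treatment: 16 h, 37 C, compounds in DMSO. Read: CellTiter-Glo luminescence after 30 min RT.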
The nature of experiment [9]: p53 small molecule agonists, cell-based qHTS assay (AID 1963582; active = well fitted activation curve with a large enough effect in the signal ratio in the repeat runs, not every such curve was filed as active; the % refers to the signal ratio). The procedure, abridged: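 Quantitative HTS in p53RE-bla cells: after a 5 h settling period, compounds delivered in DMSO were left on cells for 16 h at 37 C, and reporter induction was measured as fluorescence following 2 h substrate loading.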
The target of experiment [10] is 5-hydroxytryptamine receptor 2A (Homo sapiens) (UniProt P28223). In words: 5-hydroxytryptamine receptor 2A (HTR2A) small molecule antagonists, cell-based qHTS assay (AID 1963586). Also: nearly all actives have a fitted effect of over 45% in size. The procedure, abridged: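 Antagonist-mode intracellular calcium assay: DOI (4 nM) added after 5 min compound pre-incubation at room temperature to dye-loaded HTR2A-CHO cells. Fluorescence followed for 3 min, sampled every second.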
Chain of 5-hydroxytryptamine receptor 2A (Homo sapiens) (P28223 whole entry, looked up): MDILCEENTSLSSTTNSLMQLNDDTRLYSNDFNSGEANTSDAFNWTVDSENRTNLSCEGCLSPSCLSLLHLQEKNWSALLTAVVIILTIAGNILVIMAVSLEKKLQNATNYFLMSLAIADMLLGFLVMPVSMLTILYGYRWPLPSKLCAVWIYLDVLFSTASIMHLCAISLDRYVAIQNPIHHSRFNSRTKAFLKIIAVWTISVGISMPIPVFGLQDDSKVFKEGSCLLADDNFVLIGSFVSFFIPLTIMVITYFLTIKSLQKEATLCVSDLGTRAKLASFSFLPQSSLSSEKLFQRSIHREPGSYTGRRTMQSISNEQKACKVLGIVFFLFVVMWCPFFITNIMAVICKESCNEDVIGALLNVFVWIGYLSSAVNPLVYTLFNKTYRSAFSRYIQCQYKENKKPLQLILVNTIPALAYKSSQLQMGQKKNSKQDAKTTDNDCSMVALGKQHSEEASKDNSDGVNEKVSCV

Experiment [11] has the same target. Kind of experiment: 5-hydroxytryptamine receptor 2A (HTR2A) small molecule agonists, cell-based qHTS assay (AID 1963587). Also: nearly all actives have a fitted effect of over 30% in size. Also: potency is read from the fitted curve at half-maximal effect. The procedure, abridged:
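HTR2A-CHO cells, plated 18 h at 37 C/5% CO2, dye-loaded 1 h at 37 C; compounds in DMSO added by pin tool (agonist mode). Intracellular calcium flux read as kinetic fluorescence on FDSS over 2 min at 1 s intervals.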

For experiment [12], the target named is Muscarinic acetylcholine receptor M1 (Homo sapiens) (UniProt P11229). In words: Cholinergic receptor muscarinic 1 (CHRM1) small molecule antagonists, cell-based qHTS assay (AID 1963588). Also: nearly all actives have a fitted effect of over 40% in size. Also: potency is read from the fitted curve at half-maximal effect. The procedure, abridged:
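CHRM1-CHO calcium-flux assay, antagonist mode. Cells were seeded 18 h, dye-loaded 1 h at 37 C and given compound for 5 min at RT, then acetylcholine was added at 50nM. FDSS fluorescence was read 3 min; 15 concentrations, three runs.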

Experiment [13] has the same target. Kind of experiment: Cholinergic receptor muscarinic 1 (CHRM1) small molecule agonists, cell-based qHTS assay (AID 1963589). Also: nearly all actives have a fitted effect of over 35% in size. The procedure, abridged:
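Agonist-mode qHTS in CHO cells stably carrying human muscarinic M1. Intracellular calcium is tracked by fluorescence every second after compound transfer; each compound runs at 15 concentrations in three independent runs.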

The nature of experiment [14]: cAMP Responsive Elements (CRE) small molecule agonists, cell-based qHTS assay (AID 1963590). The procedure, abridged: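 Agonist mode qHTS in CRE-bla HEK 293T cells: compounds dosed from DMSO for 3 h at 37 C/5% CO2, followed by LiveBLAzer B/G FRET substrate for 2 h at room temperature.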
Experiment [15] is described as follows: cAMP Responsive Elements (CRE) small molecule antagonists, cell-based qHTS assay (AID 1963591; active = well fitted inhibition curve with a large enough effect in the signal ratio in the repeat runs, not every such curve was filed as active; the % refers to the signal ratio). The procedure, abridged:
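Antagonist mode: test compounds are co-incubated with the adenylyl cyclase activator NKH477 (0.25 uM final) on CRE-bla HEK293T cells for 3 h at 37 °C, followed by LiveBLAzer substrate loading.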

Experiment [16] has as its target Beta-2 adrenergic receptor (Homo sapiens) (UniProt P07550). In words: Adrenergic beta2 receptor (ADRB2) small molecule antagonists, cell-based qHTS assay (AID 1963592). Also: series mostly up to about 92 µM; nearly all actives have a fitted effect of over 50% in size. The procedure, abridged: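 Cells (CHO, stable ADRB2 overexpression) incubated 18-20hr at 37C; compounds added from DMSO; agonist mix (1nM isoproterenol, 100uM IBMX, 25uM Ro-20-1724) added; 0.5hr RT; d2-cAMP and anti-cAMP-cryptate added; 1hr RT; 665/615 nm read.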

For experiment [17] the target is unchanged. In words: Adrenergic beta2 receptor (ADRB2) small molecule agonists, cell-based qHTS assay (AID 1963593).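 Also: CHO cells stably overexpressing human ADRB2.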 The procedure, abridged:
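CHO cells stably over-expressing ADRB2 were plated overnight at 37C, then dosed with compounds plus a stimulation mix containing 100uM IBMX and 25uM Ro-20-1724 for 0.5hr at room temperature. cAMP was measured by HTRF competition, 1hr.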

The target of experiment [18] is D(2) dopamine receptor (Homo sapiens) (UniProt P14416). Kind of experiment: Dopamine D2 receptor (DRD2) small molecule agonists, cell-based qHTS assay (AID 1963594). Also: nearly all actives have a fitted effect of over 35% in size. The procedure, abridged: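 HEK293 cells stably expressing DRD2 were cultured 24 h at 37 C, then given Ro20-1724 (0.1 mM final) and compounds for 10 min at room temperature. NKH477 (200nM) was then added for 30 min. cAMP was read by HTRF.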
Chain of D(2) dopamine receptor (Homo sapiens) (P14416 whole entry, looked up): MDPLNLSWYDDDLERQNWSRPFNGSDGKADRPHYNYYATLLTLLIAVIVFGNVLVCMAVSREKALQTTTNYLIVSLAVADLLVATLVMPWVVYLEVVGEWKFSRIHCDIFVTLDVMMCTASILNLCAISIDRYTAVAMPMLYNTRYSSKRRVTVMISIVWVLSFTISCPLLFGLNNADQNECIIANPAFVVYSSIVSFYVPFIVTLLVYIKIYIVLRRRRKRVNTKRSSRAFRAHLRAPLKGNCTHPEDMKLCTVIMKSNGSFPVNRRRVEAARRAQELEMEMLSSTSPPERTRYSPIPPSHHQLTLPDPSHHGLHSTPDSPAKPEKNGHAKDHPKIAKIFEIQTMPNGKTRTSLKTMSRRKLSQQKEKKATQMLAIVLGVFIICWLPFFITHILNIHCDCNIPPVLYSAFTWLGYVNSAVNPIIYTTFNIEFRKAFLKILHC

The target is the same in experiment [19]. In words: Dopamine D2 receptor (DRD2) small molecule antagonists, cell-based qHTS assay (AID 1963595; active = well fitted inhibition curve with a large enough effect in the signal ratio in the repeat runs, with a control signal flat; the % refers to the signal ratio). The procedure, abridged: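 HTRF cAMP read-out at 665 and 620 nm emission (340 nm excitation). Antagonist mode: compounds were tested against 12 nM quinpirole in DRD2-HEK293 cells, with 200 nM NKH477 raising cAMP and 0.1 mM Ro20-1724 blocking its breakdown.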

In experiment [20] the target is KiSS-1 receptor (Homo sapiens) (UniProt Q969F8). In words: Human kisspeptin (KISS1R) small molecule agonists, calcium flux assay in KISS1R-HEK293 cells (AID 1920064; active = well fitted curve in the direction sought with a large enough effect in the repeat runs; an effect the other way counts as inactive or inconclusive). The procedure, abridged: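 Cells plated and incubated 18 h; dye added, 1 h at 37 C; compounds in DMSO pinned in; signal read at 480/540 nm every second for 3 min. Each compound tested at 15 concentrations in triplicate.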
Chain of KiSS-1 receptor (Homo sapiens) (Q969F8 whole entry, looked up): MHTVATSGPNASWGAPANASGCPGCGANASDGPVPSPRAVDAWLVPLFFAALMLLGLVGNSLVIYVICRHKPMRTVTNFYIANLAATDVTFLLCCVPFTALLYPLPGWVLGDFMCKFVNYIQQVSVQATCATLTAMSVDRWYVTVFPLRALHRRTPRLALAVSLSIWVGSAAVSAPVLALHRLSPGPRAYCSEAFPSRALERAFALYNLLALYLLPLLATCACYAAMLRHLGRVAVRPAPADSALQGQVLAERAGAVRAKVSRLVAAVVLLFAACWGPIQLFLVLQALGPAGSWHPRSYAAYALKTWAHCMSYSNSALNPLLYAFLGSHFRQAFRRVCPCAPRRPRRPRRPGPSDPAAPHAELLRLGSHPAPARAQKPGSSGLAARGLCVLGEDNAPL

Where “and” joins values, the source holds several entries; their conditions need not be identical. Equal values may be shown once. Results filed as inconclusive are left out. Some structures have more than one record in an assay (separate samples or runs), and their calls can disagree. Calls of active or inactive are those of the source. Unless noted, calls follow the shape of the full dose curve.

Chain of Beta-2 adrenergic receptor (Homo sapiens) (P07550 whole entry, looked up): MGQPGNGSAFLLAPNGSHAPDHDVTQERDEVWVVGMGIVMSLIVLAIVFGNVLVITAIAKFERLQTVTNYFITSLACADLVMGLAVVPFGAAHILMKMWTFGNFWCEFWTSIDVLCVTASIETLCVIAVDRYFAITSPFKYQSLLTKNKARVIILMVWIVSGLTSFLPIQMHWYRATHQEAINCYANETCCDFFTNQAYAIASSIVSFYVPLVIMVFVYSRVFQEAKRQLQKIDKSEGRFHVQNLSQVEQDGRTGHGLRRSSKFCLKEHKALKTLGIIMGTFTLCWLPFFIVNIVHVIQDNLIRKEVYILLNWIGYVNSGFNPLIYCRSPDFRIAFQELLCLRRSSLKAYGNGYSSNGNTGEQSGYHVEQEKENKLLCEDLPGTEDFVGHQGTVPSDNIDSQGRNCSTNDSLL
Chain of Muscarinic acetylcholine receptor M1 (Homo sapiens) (P11229 whole entry, looked up): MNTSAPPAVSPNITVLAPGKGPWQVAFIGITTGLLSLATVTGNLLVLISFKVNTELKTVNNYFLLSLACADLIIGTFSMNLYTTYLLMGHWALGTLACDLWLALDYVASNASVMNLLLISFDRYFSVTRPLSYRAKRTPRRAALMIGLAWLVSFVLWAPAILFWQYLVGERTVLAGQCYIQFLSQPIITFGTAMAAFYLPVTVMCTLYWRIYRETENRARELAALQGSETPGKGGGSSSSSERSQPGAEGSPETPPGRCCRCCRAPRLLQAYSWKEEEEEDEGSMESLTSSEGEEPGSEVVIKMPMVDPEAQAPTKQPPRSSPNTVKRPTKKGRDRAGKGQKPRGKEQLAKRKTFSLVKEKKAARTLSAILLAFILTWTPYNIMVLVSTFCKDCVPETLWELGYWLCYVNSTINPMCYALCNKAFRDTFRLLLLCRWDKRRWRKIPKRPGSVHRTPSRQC

Consider `O=P(OCCCl)(OCCCl)OCCCl`, for which the Potency result in experiment [1], in [2], in experiment [3], in experiment [4], in experiment [5] and in experiment [6] was “inactive” each time. In addition, the Potency entry in experiment [7], in [8], in [9], in experiment [10], in [11] and in experiment [12] was “inactive” throughout. Also, the Potency result in experiment [13], in experiment [14], in experiment [15], in experiment [16], in experiment [17] and in [18] was “inactive” throughout. In experiment [19], the Potency entry is “inactive”.

On to `CC1CN1` (stereo not given), for which the Potency result in experiment [1], in experiment [2], in experiment [3], in [4], in [5] and in experiment [7] was “inactive” in each case. Further, the Potency result in experiment [8], in experiment [9], in experiment [10], in experiment [11], in experiment [13] and in experiment [14] was “inactive” each time. Also, the Potency entry in experiment [15], in experiment [16] and in experiment [19] was “inactive” each time. Moreover, the Potency in experiment [12] was 3.75 µM (active).

For the molecule `CCOC(=O)c1ccccc1N`, the Potency result in [1], in experiment [2], in experiment [3], in [6], in [7] and in experiment [8] was “inactive” throughout. Besides, the Potency result in experiment [10], in experiment [11], in experiment [12], in experiment [14], in [16] and in experiment [17] was “inactive” each time. The Potency result in [18] and in [19] was “inactive” in each case.

Turning to `CC(Cl)C(=O)O` (stereo not given), the Potency entry in experiment [1], in experiment [2], in experiment [20], in experiment [4], in [5] and in experiment [6] was “inactive” in each case. Moreover, the Potency entry in [7], in experiment [8], in experiment [9], in [10], in experiment [11] and in experiment [12] was “inactive” each time. Further, the Potency result in [13], in [14], in experiment [15], in [16], in experiment [17] and in experiment [18] was “inactive” each time. Also, the Potency result in [19] is “inactive”.

Take `CC(C)OC(=S)S`: the figures for the Potency in [1] and in experiment [2] were 30.6 µM (active) and 15.4 µM (active), respectively. In addition, the Potency entry in [3], in [4], in experiment [6], in [7], in experiment [9] and in experiment [10] was “inactive” in each case. Besides, the Potency entry in experiment [11], in experiment [12], in experiment [13], in [14], in experiment [15] and in experiment [16] was “inactive” in each case. For the same molecule, the Potency entry in experiment [18] and in experiment [19] was “inactive” throughout.

As to `CN(C)C(=O)Cl`, the Potency result in experiment [1], in experiment [2], in [3], in [6], in experiment [7] and in experiment [10] was “inactive” in each case. Besides, the Potency entry in experiment [11], in experiment [12], in [13], in experiment [14], in [15] and in experiment [16] was “inactive” in each case. Further, the Potency entry in [17], in experiment [18] and in experiment [19] was “inactive” throughout. For the same molecule, in experiment [8], the Potency is 45.7 µM (active) and inactive.

For `CCOP(=O)(O)OCC` (tested in a mixture with another compound), the Potency entry in experiment [1] was “inactive and 24.1 µM (active)”; in [7] it was “inactive and 36.1 µM (active)”; in [8], “inactive and 28.6 µM (active)”; in [11], “inactive and 19.3 µM (active)”; in [12], “inactive and 1.48 µM (active)”. Also, the Potency entry in experiment [2], in experiment [3], in experiment [10], in [13], in experiment [14] and in experiment [15] was “inactive” in each case. For the same molecule, the Potency entry in experiment [16], in [17], in experiment [18] and in experiment [19] was “inactive” each time.
